Source: PubChem BioAssay
For part of these data: Entries with a potency or affinity are not part of this list. Active and inactive are the calls of the source. Unless noted, cut-off not given; nearly all actives show IC50 up to about 0.98 µM.

Test system: not listed separately
Assay: inhibition of 3D7 malaria parasite growth – strain 3D7 (AID 2306; call rule not given here;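 further: 0% = DMSO wells and 100% = chloroquine plus artemisinin control wells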)
Conditions: P. falciparum 3D7 erythrocytic growth, LDH absorbance, 72 h; at 2 µM; active compounds read high

Row | Structure (SMILES) | growth inhibition
1 | CC(C)(C)c1ccc(Cc2cccc3nc(N)nc(N)c23)cc1 | 100% (active)
2 | CCn1c(O)c(N=NC(=S)N2CCCC2)c2ccccc21 | 91% (active)
3 | CCOC(=O)c1nc2ccc(SC3CCCCC3)cn2c1Br | 86% (active)
4 | CCCCOc1c(CCNCCCCNCCc2cc(OC)c3ccccc3c2OCCCC)cc(OC)c2ccccc12 | 91% (active)
5 | CCOc1cc(Cc2cnc(N)nc2N)ccc1OC | 88% (active)
6 | Cc1nc(N)nc(N)c1-c1ccc(Br)c(Br)c1 | 94% (active)
7 | CCCOc1cc2c(cc1OCCC)C(C=Cc1ccc(Cl)cc1Cl)=NC(C)C2 (stereo not drawn) | 90% (active)
8 | COc1ccc(OC)c(CC2c3ccc(Br)c(O)c3CCN2C)c1 (stereo not drawn) | 98% (active)
9 | COc1cc(Cc2cnc3nc(N)nc(N)c3c2C)cc(OC)c1OC | 95% (active)
10 | Cc1nc(NCc2ccccc2)cc(Nc2cc(NCc3ccccc3)nc(C)n2)n1 | 90% (active)
11 | CCc1nc(N)nc(N)c1-c1ccc2c(c1)CCCC2 | 95% (active)
12 | Cc1[nH]c(C)c(-c2ccc(Oc3ccc(Cl)cc3)cc2)c(=O)c1Cl | 91% (active)
13 | Cc1c(C(C)(C)C)ccc2nc(N)nc(N)c12 | 89% (active)
14 | COc1cc(Cc2cnc(N)nc2N)cc(OCCCCNS(=O)(=O)C(F)(F)F)c1OC | 84% (active)
15 | Nc1nc(N)c2cc(Cc3ccc([N+](=O)[O-])cc3)cnc2n1 | 91% (active)
16 | CCC(C)c1cnc2nc(N)nc(N)c2c1C (stereo not drawn) | 97% (active)
17 | NC(N)=NC(=O)Nc1ccc(Cl)c([N+](=O)[O-])c1 | 97% (active)
18 | CCCc1cc(OC)c(CC2c3cc(O)c(Cl)cc3C(c3ccccc3)CN2C)cc1OC (stereo not drawn) | 100% (active)
19 | CC1CN=C(c2ccc(NC(=O)Nc3ccc(C4=NCC(C)N4)cc3)cc2)N1 (stereo not drawn) | 85% (active)
20 | Oc1c(CNC2CCCCC2)cc(Cl)c2ccccc12 | 98% (active)

Row | Structure (SMILES) | growth inhibition
21 | Cc1[nH]c(C)c(-c2ccc(Oc3ccc(Cl)c(Cl)c3)cc2)c(=O)c1Br | 97% (active)
22 | CC(C)(C)c1ccc(-c2nc3c(ccc4nc(N)nc(N)c43)[nH]2)cc1 | 100% (active)
23 | Nc1nc(N)c2c(n1)CCc1cc(Br)ccc1-2 | 87% (active)
24 | CCN(C)C(=O)n1ncc2c3c(N)nc(N)nc3ccc21 | 95% (active)
25 | Cc1nc2nc(N)nc(N)c2c(C)c1Cc1ccc(N)cc1 | 97% (active)
26 | Nc1nc(N)c2c(ccc3c2cnn3Cc2cccnc2)n1 | 95% (active)
27 | Cc1[nH]c(C)c(-c2ccc(Oc3cc(Cl)cc(Cl)c3)cc2)c(=O)c1Br | 96% (active)
28 | COc1ccc(OC)c(Cc2c(C)nc3nc(N)nc(N)c3c2C)c1 | 90% (active)
29 | CCCCc1cc(Cc2cnc(N)nc2N)cc(OC)c1OC | 86% (active)
30 | CC(C)c1ccc2c(c1)C(=O)c1ccc(C(=O)O)cc1S2(=O)=O | 93% (active)
31 | CCCCNCCOc1ccc(-c2nc(-c3ccccc3)c(-c3ccccc3)[nH]2)cc1 | 100% (active)
32 | Nc1nc(Cc2ccc(Cl)cc2)nc(Cc2ccc(Cl)cc2)n1 | 85% (active)
33 | Cc1cc(=O)c(-c2ccc(Oc3ccc(OC(F)(F)F)cc3)cc2)c(C)[nH]1 | 93% (active)
34 | CC(C)CNc1nc(N)nc2ccc3c(ccn3CC(C)C)c12 | 99% (active)
35 | CC(=O)Oc1c(Br)c(C)nc(C)c1-c1ccc(Oc2ccc(OC(F)(F)F)cc2)cc1 | 98% (active)
36 | FC(F)(F)c1ccc2c(NCCCNc3ccnc4cc(C(F)(F)F)ccc34)ccnc2c1 | 100% (active)
37 | CCNCCCC(C)Nc1ccnc2cc(Cl)ccc12 (stereo not drawn) | 100% (active)
38 | CCCN(c1ccc(O)c(CN2CCCCC2)c1)c1ccc([N+](=O)[O-])cn1 | 99% (active)
39 | CCOC(=O)c1c(-c2ccccc2)c(C(=O)OCC)n2ccccc12 | 93% (active)

Molecular target: Calcium-dependent protein kinase 1 (Plasmodium falciparum (isolate 3D7)) (UniProt P62344)
Sequence (P62344 whole entry, looked up): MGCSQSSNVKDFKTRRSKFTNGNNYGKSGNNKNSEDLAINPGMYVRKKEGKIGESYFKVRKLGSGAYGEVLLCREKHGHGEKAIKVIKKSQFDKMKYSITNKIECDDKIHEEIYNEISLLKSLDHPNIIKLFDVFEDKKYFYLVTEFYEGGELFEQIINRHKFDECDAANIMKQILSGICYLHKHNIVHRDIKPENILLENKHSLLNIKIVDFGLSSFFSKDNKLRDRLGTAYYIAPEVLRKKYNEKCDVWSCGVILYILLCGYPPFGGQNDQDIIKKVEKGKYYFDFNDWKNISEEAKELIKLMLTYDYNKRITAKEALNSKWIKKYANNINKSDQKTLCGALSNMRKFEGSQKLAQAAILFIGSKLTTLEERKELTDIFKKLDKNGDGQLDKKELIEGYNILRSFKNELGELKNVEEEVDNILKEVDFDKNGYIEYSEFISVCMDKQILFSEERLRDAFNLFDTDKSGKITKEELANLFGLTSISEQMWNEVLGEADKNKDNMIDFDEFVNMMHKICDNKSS
Assay: PfCDPK1 kinase inhibitors, biochemical, TCAMS library (AID 1159585);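 further: inhibitors leave more ATP so luminescence rises with inhibition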
Conditions: recombinant PfCDPK1, Kinase-Glo ATP depletion luminescence

Row | Structure (SMILES) | outcome
40 | CC(C)(C)c1ccc(Cc2cccc3nc(N)nc(N)c23)cc1 | inactive
41 | CCn1c(O)c(N=NC(=S)N2CCCC2)c2ccccc21 | inactive
42 | CCOC(=O)c1nc2ccc(SC3CCCCC3)cn2c1Br | inactive
43 | CCCCOc1c(CCNCCCCNCCc2cc(OC)c3ccccc3c2OCCCC)cc(OC)c2ccccc12 | inactive
44 | CCOc1cc(Cc2cnc(N)nc2N)ccc1OC | inactive
45 | Cc1nc(N)nc(N)c1-c1ccc(Br)c(Br)c1 | inactive
46 | CCCOc1cc2c(cc1OCCC)C(C=Cc1ccc(Cl)cc1Cl)=NC(C)C2 (stereo not drawn) | inactive
47 | COc1ccc(OC)c(CC2c3ccc(Br)c(O)c3CCN2C)c1 (stereo not drawn) | inactive
48 | COc1cc(Cc2cnc3nc(N)nc(N)c3c2C)cc(OC)c1OC | inactive
49 | Cc1nc(NCc2ccccc2)cc(Nc2cc(NCc3ccccc3)nc(C)n2)n1 | inactive
50 | CCc1nc(N)nc(N)c1-c1ccc2c(c1)CCCC2 | inactive
51 | Cc1[nH]c(C)c(-c2ccc(Oc3ccc(Cl)cc3)cc2)c(=O)c1Cl | inactive
52 | Cc1c(C(C)(C)C)ccc2nc(N)nc(N)c12 | inactive
53 | COc1cc(Cc2cnc(N)nc2N)cc(OCCCCNS(=O)(=O)C(F)(F)F)c1OC | inactive
54 | Nc1nc(N)c2cc(Cc3ccc([N+](=O)[O-])cc3)cnc2n1 | inactive
55 | CCC(C)c1cnc2nc(N)nc(N)c2c1C (stereo not drawn) | inactive
56 | NC(N)=NC(=O)Nc1ccc(Cl)c([N+](=O)[O-])c1 | inactive
57 | CCCc1cc(OC)c(CC2c3cc(O)c(Cl)cc3C(c3ccccc3)CN2C)cc1OC (stereo not drawn) | inactive
58 | CC1CN=C(c2ccc(NC(=O)Nc3ccc(C4=NCC(C)N4)cc3)cc2)N1 (stereo not drawn) | inactive
59 | Oc1c(CNC2CCCCC2)cc(Cl)c2ccccc12 | inactive

Row | Structure (SMILES) | outcome
60 | Cc1[nH]c(C)c(-c2ccc(Oc3ccc(Cl)c(Cl)c3)cc2)c(=O)c1Br | inactive
61 | CC(C)(C)c1ccc(-c2nc3c(ccc4nc(N)nc(N)c43)[nH]2)cc1 | inactive
62 | Nc1nc(N)c2c(n1)CCc1cc(Br)ccc1-2 | inactive
63 | CCN(C)C(=O)n1ncc2c3c(N)nc(N)nc3ccc21 | inactive
64 | Cc1nc2nc(N)nc(N)c2c(C)c1Cc1ccc(N)cc1 | inactive
65 | Nc1nc(N)c2c(ccc3c2cnn3Cc2cccnc2)n1 | inactive
66 | Cc1[nH]c(C)c(-c2ccc(Oc3cc(Cl)cc(Cl)c3)cc2)c(=O)c1Br | inactive
67 | COc1ccc(OC)c(Cc2c(C)nc3nc(N)nc(N)c3c2C)c1 | inactive
68 | CCCCc1cc(Cc2cnc(N)nc2N)cc(OC)c1OC | inactive
69 | CC(C)c1ccc2c(c1)C(=O)c1ccc(C(=O)O)cc1S2(=O)=O | inactive
70 | CCCCNCCOc1ccc(-c2nc(-c3ccccc3)c(-c3ccccc3)[nH]2)cc1 | inactive
71 | Nc1nc(Cc2ccc(Cl)cc2)nc(Cc2ccc(Cl)cc2)n1 | inactive
72 | Cc1cc(=O)c(-c2ccc(Oc3ccc(OC(F)(F)F)cc3)cc2)c(C)[nH]1 | inactive
73 | CC(C)CNc1nc(N)nc2ccc3c(ccn3CC(C)C)c12 | inactive
74 | CC(=O)Oc1c(Br)c(C)nc(C)c1-c1ccc(Oc2ccc(OC(F)(F)F)cc2)cc1 | inactive
75 | FC(F)(F)c1ccc2c(NCCCNc3ccnc4cc(C(F)(F)F)ccc34)ccnc2c1 | inactive
76 | CCNCCCC(C)Nc1ccnc2cc(Cl)ccc12 (stereo not drawn) | inactive
77 | CCCN(c1ccc(O)c(CN2CCCCC2)c1)c1ccc([N+](=O)[O-])cn1 | inactive
78 | CCOC(=O)c1c(-c2ccccc2)c(C(=O)OCC)n2ccccc12 | inactive
